From PubChem BioAssay (EPA / NIEHS)
“And” between values parts separate entries of the source, which are not always exact repeats. Equal values may be shown once. Results filed as inconclusive are left out. More than one record can exist for a structure, and the calls need not agree. The source made the active and inactive calls. How the source made its calls, unless noted: active means hit-call score of the fitted dose curve at least 0.9, where 1 is the maximum; inconclusive means response in the unintended direction; inactive means score below 0.9.

What was measured:
[1] = TOX21_p53_BLA_p2_viability: Viability Assessment in the Tox21 HCT-116 p53 Agonism Beta-lactamase Assay, Phase 2 (AID 2283591);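 further: compound exposure lasted 16 h at 37 °C; actives lower the ATP signal meaning cytotoxicity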
Outline: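 HCT-116 p53-bla cells (4000/well) rested 5 h at 37C, then received compounds in DMSO (217-fold dilution) for 16 h at 37C, 5% CO2. After the CCF4 read, CellTiter-Glo was added; ATP luminescence was read after 30 min at room temperature.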

[2] = TOX21_p53_BLA_p3_viability: Viability Assessment in the Tox21 HCT-116 p53 Agonism Beta-lactamase Assay, Phase 3 (AID 2283593)
Outline: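 HCT-116 cells (4000/well) rested 5 h at 37C, then got DMSO compounds by pin tool (217-fold dilution) for 16 h at 37C, 5% CO2. After the bla read, CellTiter-Glo was added and luminescence read at 30 min, room temperature.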

[3] = TOX21_p53_BLA_p4_viability: Viability Assessment in the Tox21 HCT-116 p53 Agonism Beta-lactamase Assay, Phase 4 (AID 2283597);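 further: hits lower the luminescence signal meaning cytotoxicity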
Outline: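 We seeded HCT116 p53 reporter cells at 4000/well and waited 5 h. We then added compounds in DMSO at a 217-fold dilution and incubated for 16 h. Viability was read as CellTiter-Glo luminescence after 30 min at RT.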

[4] = TOX21_p53_BLA_p5_viability: Viability Assessment in the Tox21 HCT-116 p53 Agonism Beta-lactamase Assay, Phase 5 (AID 2283600)
Outline: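 Compounds, pinned from DMSO at 217-fold dilution, were left on the cells for 16 h. The viability endpoint was ATP content measured by CellTiter-Glo luminescence, where falling signal reflects cytotoxicity.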

[5] = CCTE_Shafer_MEA_dev_firing_rate_mean: CCTE's Neural Network Formation Assay for Mean Firing Rate, Shafer Lab (AID 2284031; active means hit-call score of the fitted dose curve at least 0.9, where 1 is the maximum; inactive means score below 0.9)
Outline: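 Primary rat cortical neurons on 48-well MEA plates, exposed from plating day 0 with dosing renewed on DIV 5 and 9. Mean well firing rate over active electrodes, recorded days 5, 7, 9, 12, summarised as trapezoidal AUC.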

[6] = CCTE_Shafer_MEA_dev_per_burst_spike_percent: CCTE's Neural Network Formation Assay for Percent of Spikes in a Burst, Shafer Lab (AID 2284032; active means hit-call score of the fitted dose curve at least 0.9, where 1 is the maximum; inactive means score below 0.9)
Outline: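 Rat primary cortical neurons on 16-electrode MEA wells, dosed from plating day 0 for 12 days with renewal on DIV 5 and 9; spikes-in-bursts percentage averaged over bursting electrodes, collapsed as AUC across days 5, 7, 9, 12; loss direction versus DMSO.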

[7] = CCTE_Shafer_MEA_dev_burst_rate: CCTE's Neural Network Formation Assay for Burst Rate, Shafer Lab (AID 2284042; active means hit-call score of the fitted dose curve at least 0.9, where 1 is the maximum; inactive means score below 0.9)
Outline: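 Developmental network assay measuring how 12-day exposure of rat cortical neuron cultures alters bursting on extracellular MEA recordings. Values are AUC of well-mean burst rate across four recording days, relative to DMSO vehicle.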

[8] = CCTE_Shafer_MEA_dev_bursting_electrodes_number: CCTE's Neural Network Formation Assay for Number of Bursting Electrodes, Shafer Lab (AID 2284043)
Outline: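 Primary rat cortical neurons were cultured on PEI-coated 48-well MEA plates (16 electrodes/well) and exposed from plating through day 12, with compound renewed at feeds on DIV 5 and 9. Electrodes bursting ≥1 per 2 min were counted on DIV 5, 7, 9, 12; trapezoidal AUC taken.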

[9] = CCTE_Shafer_MEA_dev_per_burst_interspike_interval: CCTE's Neural Network Formation Assay for Burst Interspike Interval, Shafer Lab (AID 2284044; active means hit-call score of the fitted dose curve at least 0.9, where 1 is the maximum; inactive means score below 0.9)
Outline: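 Readout is the average time between spikes inside single-electrode bursts, taken as a well mean across bursting electrodes. Cortical neurons from rat developed networks on MEA plates under continuous 12-day exposure; recordings on days 5, 7, 9 and 12 were integrated by trapezoidal AUC.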

[10] = CCTE_Shafer_MEA_dev_burst_duration_mean: CCTE's Neural Network Formation Assay for Mean Burst Duration, Shafer Lab (AID 2284045; active means hit-call score of the fitted dose curve at least 0.9, where 1 is the maximum; inactive means score below 0.9)
Outline: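 Primary rat cortical neurons on PEI-coated 16-electrode MEA wells, exposed from plating through day 12 with compound renewed at DIV 5 and 9; spontaneous activity recorded days 5, 7, 9, 12. Well-mean burst duration collapsed as trapezoidal AUC, fitted for loss versus DMSO.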

[11] = CCTE_Shafer_MEA_dev_interburst_interval_mean: CCTE's Neural Network Formation Assay for Mean Interburst Interval, Shafer Lab (AID 2284046; active means hit-call score of the fitted dose curve at least 0.9, where 1 is the maximum; inactive means score below 0.9;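 further: well-mean interburst interval of bursting electrodes as AUC over four recording days; curve fitted for decrease in interburst interval relative to DMSO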)
Outline: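 Network formation assay in primary rat cortical cultures, exposed from DIV 0 to 12. Mean interburst interval per well, integrated as AUC over four recordings.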

[12] = CCTE_Shafer_MEA_dev_inter_network_spike_interval_mean: CCTE's Neural Network Formation Assay for Mean Inter-network Spike Interval, Shafer Lab (AID 2284047; active means hit-call score of the fitted dose curve at least 0.9, where 1 is the maximum; inactive means score below 0.9)
Outline: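 Compound was given at plating to primary rat cortical neurons and renewed with full medium changes on DIV 5 and 9. Extracellular activity was recorded on days 5, 7, 9, 12; AUC values were fitted for loss relative to DMSO control.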

[13] = CCTE_Shafer_MEA_dev_network_spike_number: CCTE's Neural Network Formation Assay for Number of Network Spikes, Shafer Lab (AID 2284048; active means hit-call score of the fitted dose curve at least 0.9, where 1 is the maximum; inactive means score below 0.9)
Outline: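 Primary rat cortical neurons were seeded at 1.5 x 10^5 cells/well on PEI-coated 16-electrode MEA wells with laminin, exposed from plating day 0, compound renewed at DIV 5 and 9. Network spikes were recorded on days 5, 7, 9, 12 and summarized as trapezoidal AUC versus DMSO.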

[14] = CCTE_Shafer_MEA_dev_network_spike_peak: CCTE's Neural Network Formation Assay for Mean Number of Electrodes in Network Spike, Shafer Lab (AID 2284049; active means hit-call score of the fitted dose curve at least 0.9, where 1 is the maximum; inactive means score below 0.9)
Outline: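 Continuous 12-day exposure of rat cortical cultures, starting at plating, on MEA plates. Endpoint: electrodes participating in network-spike peaks, AUC across DIV 5–12, DMSO as negative control.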

[15] = CCTE_Shafer_MEA_dev_spike_duration_mean: CCTE's Neural Network Formation Assay for Mean Spike Duration, Shafer Lab (AID 2284051; active means hit-call score of the fitted dose curve at least 0.9, where 1 is the maximum; inactive means score below 0.9;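 further: mean network spike duration pooled as area under curve over DIV 5 to 12 recordings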)
Outline: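 With DMSO as baseline, loss of mean network spike duration was scored from extracellular recordings of rat cortical neurons on MEA plates. Exposure spanned plating to DIV 12; the four recording days were collapsed into one AUC value.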

[16] = CCTE_Shafer_MEA_dev_network_spike_duration_std: CCTE's Neural Network Formation Assay for Standard Deviation of Network Spike Duration, Shafer Lab (AID 2284052; active means hit-call score of the fitted dose curve at least 0.9, where 1 is the maximum; inactive means score below 0.9;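 further: area under curve of spike duration SD across recording days 5 to 12; hits are decreases in network spike duration SD versus DMSO vehicle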)
Outline: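 Developing networks of rat cortical neurons were exposed over twelve days in vitro on 48-well MEA plates. Trapezoidal AUC of recordings (DIV 5–12) was analysed for signal loss relative to DMSO vehicle.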

[17] = CCTE_Shafer_MEA_dev_per_network_spike_spike_number_mean: CCTE's Neural Network Formation Assay for Mean Number of Spikes in a Network Spike, Shafer Lab (AID 2284053; active means hit-call score of the fitted dose curve at least 0.9, where 1 is the maximum; inactive means score below 0.9)
Outline: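 First, rat cortical cells (1.5 x 10^5/well) were seeded onto MEA wells; second, dosing began at plating and was refreshed on DIV 5 and 9; finally, network-spike spike counts across DIV 5–12 were summarized as AUC.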

[18] = CCTE_Shafer_MEA_dev_per_network_spike_spike_percent: CCTE's Neural Network Formation Assay for Percent of Spikes in a Network Spike, Shafer Lab (AID 2284054; active means hit-call score of the fitted dose curve at least 0.9, where 1 is the maximum; inactive means score below 0.9)
Outline: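 Primary rat cortical neurons on 16-electrode MEA wells (PEI-coated, laminin at plating), exposed from day 0 with renewal at DIV 5 and 9; spikes within 0.05 s of network-spike peaks over total spikes, AUC across days 5, 7, 9, 12.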

[19] = CCTE_Shafer_MEA_dev_LDH: CCTE's Lactate Dehydrogenase Assay for Cytotoxicity in the Neural Network Formation Assay, Shafer Lab (AID 2284068);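 further: exposure for twelve days from plating with re-dosing on DIV 5 and 9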
Outline: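 Developing rat cortical networks on MEA plates are exposed to compound for 12 days from plating. LDH activity is measured spectrophotometrically, with DMSO as baseline.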

[20] = CCTE_Shafer_MEA_dev_AB: CCTE's Alamar Blue Assay for Cytotoxicity in the Neural Network Formation Assay, Shafer Lab (AID 2284083);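 further: resazurin reduction fluorescence as viability of cultured neurons; twelve days of exposure from plating with re-dosing on DIV 5 and 9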
Outline: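 Cytotoxicity companion to the developmental MEA: primary rat cortical neurons, 12-day exposure starting day 0, compound refreshed DIV 5 and 9; resazurin fluorescence, fitted against DMSO vehicle.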

[21] = CCTE_Shafer_MEA_dev_mutual_information_norm: CCTE's Neural Network Formation Assay for Mutual Information Normalization, Shafer Lab (AID 2284091; active means hit-call score of the fitted dose curve at least 0.9, where 1 is the maximum; inactive means score below 0.9)
Outline: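 Rat cortical cultures, 48-well MEA, continuous exposure DIV 0–12 with full media/compound change DIV 5 and 9. Readout: inter-electrode mutual information, AxIS adaptive spike detection; AUC across DIV 5/7/9/12 recordings; DMSO baseline, negative fitting direction.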

[22] = CCTE_Shafer_MEA_dev_correlation_coefficient_mean: CCTE's Neural Network Formation Assay for Mean Correlation Coefficient, Shafer Lab (AID 2284093; active means hit-call score of the fitted dose curve at least 0.9, where 1 is the maximum; inactive means score below 0.9)
Outline: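 Extracellular firing from rat cortical networks on 48-well MEAs, DMSO-referenced, negative fitting direction. Compound present from plating to DIV12; mean pairwise correlation per well integrated over DIV5–12 recordings by trapezoidal AUC.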

[23] = molecular target: Norway rat Vesicular Monoamine Transporter (VMAT2), neurotransmitter transporter, Slc18a2 (gene 25549) (UniProt Q01827); assay: NVS_TR_rVMAT2: NovaScreen (NVS) Transporter Assay for Norway rat Vesicular Monoamine Transporter (VMAT2), neurotransmitter transporter (AID 2283376);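 further: actives lower the bound radioligand signal below the DMSO level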
Sequence of Norway rat Vesicular Monoamine Transporter (VMAT2), neurotransmitter transporter, Slc18a2 (gene 25549) (Q01827 whole entry, looked up): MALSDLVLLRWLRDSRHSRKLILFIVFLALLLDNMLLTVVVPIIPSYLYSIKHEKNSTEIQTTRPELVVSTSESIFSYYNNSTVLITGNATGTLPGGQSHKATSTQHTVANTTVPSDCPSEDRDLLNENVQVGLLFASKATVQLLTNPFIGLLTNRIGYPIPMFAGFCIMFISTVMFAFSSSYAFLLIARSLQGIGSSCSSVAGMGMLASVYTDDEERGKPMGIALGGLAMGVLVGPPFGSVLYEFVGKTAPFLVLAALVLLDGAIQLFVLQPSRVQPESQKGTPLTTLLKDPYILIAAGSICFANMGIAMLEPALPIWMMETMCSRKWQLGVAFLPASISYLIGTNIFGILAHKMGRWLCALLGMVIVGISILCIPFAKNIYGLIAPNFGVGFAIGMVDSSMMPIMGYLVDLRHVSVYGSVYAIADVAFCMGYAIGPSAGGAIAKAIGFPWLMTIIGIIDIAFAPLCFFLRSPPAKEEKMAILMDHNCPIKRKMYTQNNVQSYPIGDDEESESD
Outline: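 Rat forebrain tissue preparation used in a cell-free radioligand binding format; displacement read by filter-based scintillation counting 1 hour after dosing. Primary screen in duplicate at 25 uM, actives then run in concentration series; loss of signal versus DMSO baseline.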

[24] = molecular target: Cellular tumor antigen p53 (Homo sapiens) (UniProt P04637); assay: TOX21_p53_BLA_p2_ratio: Tox21 HCT-116 p53 Agonism Beta-lactamase Assay, Ratio, Phase 2 (AID 2283592)
Sequence of Cellular tumor antigen p53 (Homo sapiens) (P04637 whole entry, looked up): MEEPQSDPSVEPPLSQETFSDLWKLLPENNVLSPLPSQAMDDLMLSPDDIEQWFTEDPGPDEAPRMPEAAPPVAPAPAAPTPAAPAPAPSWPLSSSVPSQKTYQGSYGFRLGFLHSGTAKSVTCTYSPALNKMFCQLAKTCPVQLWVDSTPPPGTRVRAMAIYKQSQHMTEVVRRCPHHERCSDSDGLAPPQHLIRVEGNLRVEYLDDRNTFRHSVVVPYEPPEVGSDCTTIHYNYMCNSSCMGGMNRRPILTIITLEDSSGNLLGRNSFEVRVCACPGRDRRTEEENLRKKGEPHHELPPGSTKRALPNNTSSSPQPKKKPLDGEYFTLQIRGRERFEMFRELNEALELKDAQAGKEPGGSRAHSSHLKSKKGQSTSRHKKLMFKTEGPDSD
Outline: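 In this cell-based reporter format, HCT116 cells were dosed with chemicals delivered from DMSO by 217-fold dilution and incubated 16 h at 37C. Emission at 460 and 530 nm after 2 h CCF4-AM loading provided the ratio, fitted upward versus DMSO.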

[25] = molecular target: Cellular tumor antigen p53 (Homo sapiens) (UniProt P04637); assay: TOX21_p53_BLA_p3_ratio: Tox21 HCT-116 p53 Agonism Beta-lactamase Assay, Ratio, Phase 3 (AID 2283596)
Outline: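 HCT116 p53-bla cells (4000/well) given compound in DMSO (217-fold dilution) after 5 h, incubated 16 h at 37C. CCF4-AM substrate 2 h at room temperature; 460/530 nm emission ratio, gain fitted against DMSO.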

[26] = molecular target: Cellular tumor antigen p53 (Homo sapiens) (UniProt P04637); assay: TOX21_p53_BLA_p5_ratio: Tox21 HCT-116 p53 Agonism Beta-lactamase Assay, Ratio, Phase 5 (AID 2283599)
Outline: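 HCT-116 cells carrying a p53-inducible beta-lactamase reporter were seeded at 4000 cells/well and dosed after 5 h with compound in DMSO (217-fold dilution). After 16 h at 37C, CCF4-AM substrate was added for 2 h, and the 460/530 nm emission ratio was scored as gain-of-signal versus DMSO.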

[27] = molecular target: Cellular tumor antigen p53 (Homo sapiens) (UniProt P04637); assay: TOX21_p53_BLA_p4_ratio: Tox21 HCT-116 p53 Agonism Beta-lactamase Assay, Ratio, Phase 4 (AID 2283601)
Outline: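 HCT116 cells carrying an inducible beta-lactamase reporter were plated at 4000 cells/well, rested 5 h, then exposed to compounds in DMSO (217-fold dilution) for 16 h at 37C. CCF4-AM substrate was loaded 2 h at room temperature; 460/530 nm emission ratio scored gain-of-signal versus DMSO.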

PGR (gene 5241) [28] = molecular target: PGR (gene 5241) (UniProt P06401); assay: TOX21_PR_BLA_Followup_Antagonist_ratio: Tox21 HEK293 Progesterone Receptor (PR) Antagonism Beta-lactamase Follow-Up Assay, Ratio (AID 2283934)
Sequence of PGR (gene 5241) (P06401 whole entry, looked up): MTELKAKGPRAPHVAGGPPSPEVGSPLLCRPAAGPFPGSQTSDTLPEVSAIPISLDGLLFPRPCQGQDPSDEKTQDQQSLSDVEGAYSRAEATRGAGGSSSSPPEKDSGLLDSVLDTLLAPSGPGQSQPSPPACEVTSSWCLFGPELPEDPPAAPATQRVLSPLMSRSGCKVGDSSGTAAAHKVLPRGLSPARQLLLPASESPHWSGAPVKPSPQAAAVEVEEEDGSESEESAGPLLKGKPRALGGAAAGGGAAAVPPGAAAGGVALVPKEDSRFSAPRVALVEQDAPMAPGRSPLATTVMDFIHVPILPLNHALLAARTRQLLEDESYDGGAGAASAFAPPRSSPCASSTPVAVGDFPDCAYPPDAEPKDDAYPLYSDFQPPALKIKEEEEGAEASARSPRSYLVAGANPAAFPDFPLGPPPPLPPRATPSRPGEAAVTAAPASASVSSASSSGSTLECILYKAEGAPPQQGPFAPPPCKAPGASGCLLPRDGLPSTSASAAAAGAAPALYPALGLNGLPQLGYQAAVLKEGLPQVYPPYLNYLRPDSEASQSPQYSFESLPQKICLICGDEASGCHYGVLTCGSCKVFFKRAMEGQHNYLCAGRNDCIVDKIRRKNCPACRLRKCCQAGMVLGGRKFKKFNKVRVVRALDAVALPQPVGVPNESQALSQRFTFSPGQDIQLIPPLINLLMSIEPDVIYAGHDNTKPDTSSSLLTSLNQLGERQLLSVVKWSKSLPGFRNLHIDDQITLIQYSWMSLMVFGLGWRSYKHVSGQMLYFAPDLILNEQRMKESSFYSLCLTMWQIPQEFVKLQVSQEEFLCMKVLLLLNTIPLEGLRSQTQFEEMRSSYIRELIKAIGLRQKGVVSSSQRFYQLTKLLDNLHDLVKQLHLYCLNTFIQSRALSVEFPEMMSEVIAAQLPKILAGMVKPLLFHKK
Outline: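 PR-UAS-bla HEK293T cells, 3,000/well in 2% charcoal-stripped FBS, given compound plus 1nM R5020 agonist for 16 hr at 37C. Beta-lactamase FRET substrate 2 hours, ratio cleaved/uncleaved fluorescence; viability by CellTiter-Glo in same wells.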

[29] = TOX21_PR_BLA_Followup_Agonist_viability: Viability Assessment in the Tox21 HEK293 Progesterone Receptor (PR) Agonism Beta-lactamase Follow-Up Assay (AID 2283935);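 further: signal loss means lower viability so actives are cytotoxic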
Outline: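 PR-UAS-bla HEK293T cells in 2% charcoal-stripped FBS medium, plated 6 hr before compound addition, exposed 16 hr at 37C. Viability read by CellTiter-Glo ATP luminescence after 30 min at room temperature, in the same wells as the beta-lactamase readout.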

[30] = TOX21_PR_BLA_Followup_Antagonist_viability: Viability Assessment in the Tox21 HEK293 Progesterone Receptor (PR) Antagonism Beta-lactamase Follow-Up Assay (AID 2283936);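 further: hits lower the luminescence signal meaning cytotoxicity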
Outline: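 PR-UAS-bla HEK293T cells (3,000/well, 2% charcoal-stripped FBS) given compound plus R5020 agonist, 16 h at 37C. CellTiter-Glo added after bla read, 30 min at room temperature; luminescence loss indicates cytotoxicity.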

PGR (gene 5241) [31] = molecular target: PGR (gene 5241) (UniProt P06401); assay: TOX21_PR_LUC_Followup_Antagonist: Tox21 HEK293 Progesterone Receptor (PR) Antagonism Luciferase Follow-Up Assay (AID 2283938);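 further: curve fitted upward as signal gain over DMSO baseline despite antagonist label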
Outline: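 Luminescence from ONE-Glo reagent, measured after 30 min at room temperature, served as readout. Cells (HEK293 carrying PR-A-luc) had been treated 16 h at 37C with DMSO-dissolved compounds. Activity was fitted against DMSO controls.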

[32] = TOX21_PR_LUC_Followup_Antagonist_viability: Viability Assessment in the Tox21 HEK293 Progesterone Receptor (PR) Antagonism Luciferase Follow-Up Assay (AID 2283940)
Outline: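 HEK293-PR-A-luc cells kept in charcoal-stripped FBS medium were plated 5 h before compound addition, then exposed 16 h at 37C; viability read as cellular ATP by luciferase luminescence, loss of signal indicating cytotoxicity.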

Measured: AC50

CCOP(=O)(O)OCC (tested in a mixture with another compound)
active: [1] 72.3 µM | [2] 28.7 µM | [3] 83 µM | [4] 85.2 µM
inactive: [1] | [2] | [4] | [5] | [6] | [7] | [8] | [9] | [10] | [11] | [12] | [13] | [14] | [15] | [16] | [17] | [18] | [19] | [20] | [21] | [22]

CCCCCCCCCCCCCCCC[N+](C)(C)CC
inactive: [23]

C[C@]12C/C(=C/O)C(=O)C[C@@H]1CC[C@@H]1[C@@H]2CC[C@@]2(C)[C@H]1CC[C@]2(C)O
inactive: [1] | [24] | [2] | [25] | [26] | [4] | [27] | PGR (gene 5241) [28] | [29] | [30] | PGR (gene 5241) [31] | [32]
active: [24] 42.5 µM | [2] 66.6 µM | [3] 52.8 µM and 34.6 µM | [4] 71.4 µM | [27] 42.4 µM

C=CC(=O)OCCN(C)C
inactive: [1] | [24] | [2] | [25] | [3] | [26] | [4]
